Data on 125 compounds can be found in PubChem BioAssay AID492998 (Southern Research Specialized Biocontainment Screening …, 2010).

The whole screen tested about 2,300 compounds, of which about 550 (24%) were called active. The rule behind the calls is not given here. These entries were drawn from the full list. Entries with a potency or affinity are not part of this list.

The test can be described thus: Vero E6 cell cytotoxicity, dose response, cytotoxicity control for non-replicating M. tuberculosis project, secondary assay (AID 492998). As to conditions: series mostly up to 20 µM.
As to `CCN(CC)S(=O)(=O)c1ccc(C(=O)OCn2nnc3ccccc3c2=O)cc1`, the result was inactive.

For `Nc1ccc(Br)c2cccnc12`, the compound was called inactive.

Consider `CCN(CC)c1ccc(-c2sc(Nc3ccccc3)n[n+]2-c2ccc(F)cc2)cc1`, for which the compound was classed as inactive.

In the case of `Cc1cc(C(=O)N/N=C/c2cccc(Cl)c2Cl)no1`, the outcome was inactive.

`CSc1ccc(NC(=O)Nc2cccn(Cc3ccccc3)c2=O)cc1`: the compound was called inactive.

For `CCN(CC)c1ccc(NC2CC(=O)N(CCc3ccc(OC)cc3)C2=O)cc1` (stereo not given), the call was inactive.

With `CN1C(c2ccccc2)CC(=NO)CC1c1ccccc1` (stereo not given), the compound was called inactive.

For `O=C(COc1ccccc1)Nc1nnc(-c2ccc3c(c2)CCCC3)o1`, the result was inactive.

As to `COc1ccc(-c2nnc(NC(=O)C3=COCCO3)o2)cc1`, the result was inactive.

As to `COc1ccc(-c2nnc(SCC(C)C)o2)cc1`, the compound was classed as inactive.

`O=C(CNC(=O)c1ccc(Br)cc1)c1ccc(Br)cc1`: the result was inactive.

For `COC(=O)COc1ccc(-c2ccc(F)cc2)cc1C=O`, the compound was classed as inactive.

Consider `CC(=O)Nc1ccc(OC(=O)c2ccc(Br)c([N+](=O)[O-])c2)cc1`, for which the outcome was inactive.

Consider `CC(C)C1O/C(=N/C(=O)Nc2ccc(Cl)c(Cl)c2)NC1=O` (stereo not given), for which the result was inactive.

`COc1n[nH]c(C(=O)Nc2cc(F)ccc2C)c1[N+](=O)[O-]`: the call was inactive.

Take `CC(C)(C)NC(=O)COC(=O)c1snc(C(=O)NC2CCCCC2)c1N`: the call was inactive.

`COc1ccc(NC(=O)COc2ccc3c(c2)CCC3)cc1`: the call was inactive.

Regarding `O=C(OCC(=O)c1c[nH]c2ccccc12)c1ccc([N+](=O)[O-])s1`, the compound was called inactive.

For `O=C(CN1CCOCC1)N/N=C/c1ccc(-c2ccc(Br)cc2)o1`, the compound was classed as inactive.

For the compound `O=C(CCSc1nnc(-c2ccncc2)o1)Nc1cccc(Cl)c1`, the result was inactive.

As for `CCc1ccc(OCCCC(=O)Nc2nccs2)cc1`, the outcome was inactive.

Consider `COc1ccc(C(=O)C2CCCN(C(=O)c3ccc(CSC)o3)C2)cc1F` (stereo not given), for which the compound was called inactive.

`CSc1ccc(C(=O)C2CCCN(Cc3cc4ccccc4[nH]3)C2)cc1` (stereo not given): the outcome was inactive.

Turning to `O=C(CCS(=O)(=O)c1ccc(Cl)cc1)Oc1ccc2c(c1)OCO2`, the call was inactive.

As for `CC1=NN(C(=O)COc2ccccc2)C(O)(c2ccccc2)C1` (stereo not given), the result was inactive.

Regarding `CC(Cc1cccs1)NC(=O)c1cccc(Cl)c1` (stereo not given), the result was inactive.

Take `Cc1ccc(C(=O)Oc2cccc(-n3cnnn3)c2)cc1`: the compound was classed as inactive.

For the compound `CCc1ccc(NC(=O)C(=O)NNC(=O)c2cccc(OC)c2)cc1`, the outcome was inactive.

Consider `CCOC(=O)c1csc(-c2snnc2C)n1`, for which the call was inactive.

In the case of `O=C(NNC1=C(C(=O)C(F)(F)F)CCC1)c1ccccc1Cl`, the compound was classed as inactive.

For `N#CC1=C(N)Oc2n[nH]c(-c3cccnc3)c2C1c1ccc([N+](=O)[O-])o1` (stereo not given), the compound was classed as inactive.

For `Cc1c(-c2ccc(Br)cc2)nc2ccccn12`, the outcome was inactive.

In the case of `Cc1ccc(-c2nnc(NC3CCCC3)s2)cc1`, the result was inactive.

Regarding `Cc1ccc(-c2nc3ccccn3c2Nc2ccccc2)o1`, the compound was classed as inactive.

`CCOC(=O)c1c(C)nc2cc(C)ccn12`: the call was inactive.

In the case of `FC(F)(F)c1ccc(-c2nnc(-c3cccnc3)o2)cc1`, the call was inactive.

On to `CCOC(=O)c1ccc(N=CC2=C(O)CC(C)(C)CC2=O)cc1`, for which the outcome was inactive.

Regarding `O=C(c1nnc(-c2ccc(Cl)cc2)o1)C1CCCC1`, the outcome was inactive.

For the compound `COc1ccc(CNC(=O)COC(=O)C2CC3C=CC2C3)cc1` (stereo not given), the compound was classed as inactive.

As for `CSc1ccc(COC(=O)CCS(=O)(=O)c2ccc(C)cc2)cc1`, the call was inactive.

As for `Cc1cc(OCCCn2ccnc2)ccc1C(C)C`, the call was inactive.

Consider `C=C1Cn2c(nnc2-c2ccc(Cl)cc2)S1`, for which the outcome was inactive.

Take `Cc1cccc(OC(=O)c2ccc3nccnc3c2)c1`: the compound was classed as inactive.

In the case of `CCOC(=O)CN(C#N)c1nc(N(C)C)nc(N(C)C)n1`, the compound was called inactive.

With `Cc1cc(OCCCCn2ccnc2)cc(C)c1Cl`, the result was inactive.

As for `O=C(COC(=O)c1ccccc1Br)Nc1ccccc1F`, the outcome was inactive.

Regarding `O=C(NCc1ccc2c(c1)OCO2)c1ccc(Cl)s1`, the outcome was inactive.

As for `Cc1cccc(Cn2ccc(NC(=O)c3ccc4c(c3)OCO4)n2)c1`, the compound was called inactive.

In the case of `CCc1ccc(NC(=O)COc2ccc3c(c2)OCO3)cc1`, the call was inactive.

Consider `CCOC(=O)c1csc(COc2ccc(OC)cc2)n1`, for which the outcome was inactive.

With `CC1(c2nnc(Cc3ccccc3)o2)CC(c2ccccc2[N+](=O)[O-])=NO1` (stereo not given), the compound was classed as inactive.

For the compound `Cc1ccc(CNC(=O)c2cnccn2)cc1`, the compound was called inactive.

Take `Cc1ccc(C(=O)Nc2nccs2)cc1`: the outcome was inactive.

With `CN1C(=O)CC(N2CCC(c3nc4ccccc4s3)CC2)C1=O` (stereo not given), the compound was called inactive.

On to `O=C(CNC(=O)c1ccccc1F)OCc1csc(-c2ccccc2)n1`, for which the call was inactive.

As for `O=C(CCSc1ccc(Cl)cc1)NC1CCCC1`, the compound was classed as inactive.

In the case of `FC(F)c1nnc2ccc(Cl)nn12`, the compound was called inactive.

Turning to `Cc1ncsc1CCOC(=O)c1ccc([N+](=O)[O-])cc1`, the compound was called inactive.

For the compound `CN(C)S(=O)(=O)c1ccc(C(=O)Oc2ccccc2)cc1`, the compound was called inactive.

`CCOC(=O)c1c(-c2ccc(C)o2)csc1NC(=O)CN1CCCCC1`: the compound was classed as inactive.

For the compound `O=C(COc1ccc(Cl)cc1)NNC(=O)c1ccccn1`, the compound was classed as inactive.

`O=C(NNC(=O)C12CC3CC(CC(C3)C1)C2)c1cnccn1`: the result was inactive.

Regarding `O=C(N/N=C/c1ccc[nH]1)c1cccnc1`, the call was inactive.

Turning to `O=C(Nc1ncccc1O)c1ccc(Oc2ccccc2)cc1`, the compound was called inactive.

For the compound `COc1ccc(OCC(=O)NNC(=O)c2ccccn2)cc1`, the compound was called inactive.

As to `COc1ccc(C(=O)N/N=C/c2cccc3cccnc23)cc1`, the outcome was inactive.

On to `O=C(OCC(=O)C12CC3CC(CC(C3)C1)C2)c1ccccn1`, for which the compound was called inactive.

As for `O=C(NC(=S)NNC(=O)[C@H]1C[C@@H]1c1ccccc1)c1cccc(F)c1`, the compound was classed as inactive.

On to `COc1cccc2[nH]c3c(Cl)ncnc3c12`, for which the result was inactive.

Consider `CC1CCCN(CCSc2ccc(Cl)cc2)C1` (stereo not given), for which the compound was classed as inactive.

Regarding `O=C(COc1ccc2ccccc2c1)Nc1ccncc1`, the compound was called inactive.

For the compound `O=C1C=CC(=O)N1N(c1ccccc1)c1ccccc1`, the result was inactive.

Turning to `O=C(c1cccc2cccc(O)c12)N1CCCCC1`, the call was inactive.

In the case of `Cn1c(SCc2c(F)cccc2Cl)nc2c(c1=O)SCC2`, the result was inactive.

Take `Cc1cccc(NC(=O)CCSc2nnc(Cc3ccccc3)o2)c1`: the compound was called inactive.

As to `O=C(COC(=O)CCC(=O)c1ccc(F)cc1)Nc1ccc(F)cc1F`, the outcome was inactive.

`CC(/C=C/c1ccco1)=N/NC(=O)c1ccc(C)nc1`: the result was inactive.

As for `COc1ccc(OCC(=O)N/N=C2\CCc3ccccc32)cc1`, the outcome was inactive.

As for `CCOc1ccccc1NC(=O)COn1nnc2ccc(Cl)cc21`, the call was inactive.

On to `COc1ccc(CN=C(C#N)C2=C(O)c3ccccc3C2=O)cc1`, for which the result was inactive.

Take `COc1cccc(NC(=O)c2cnc(SC)nc2)c1`: the result was inactive.

`COc1cccc(NC(=O)c2ccc(C(=O)c3ccccc3)o2)c1`: the outcome was inactive.

`C(#CCN1CCOCC1)COCc1ccccc1`: the outcome was inactive.

Take `O=c1cc(C(F)(F)F)[nH]c2c(C(F)(F)F)cccc12`: the compound was called inactive.

As to `O=C(Nc1ncc2c(n1)-c1ccccc1OC2)c1ccc(F)cc1`, the compound was classed as inactive.

Consider `O=C(Nc1nnc(C2=COCCO2)o1)c1ccc(F)cc1`, for which the compound was called inactive.

`CCOC(=O)CNCCC(=O)c1ccc(Br)cc1`: the outcome was inactive.

For `COc1ccc(S(=O)(=O)NCc2ccc3c(c2)cc(C)n3C)cc1`, the call was inactive.

With `COC(=O)COc1ccc(-c2nn(C)c(=O)c3ccccc23)cc1`, the result was inactive.

On to `NC(N)=Nc1nc(-c2ccccc2)c2ccccc2n1`, for which the call was inactive.

Consider `COC(=O)[C@H](CC(C)C)NC(=O)NCCC1=CCCCC1`, for which the call was inactive.

As to `O=C(NCc1cccs1)c1cc(-c2ccc(O)cc2)on1`, the call was inactive.

Take `CC1CCN(CCOCCSc2ccc(Cl)cc2)CC1`: the result was inactive.

Regarding `CCOc1ccc(-c2ccc(SCC)nn2)cc1`, the compound was called inactive.

As for `O=C(CCSc1ccccn1)c1ccccc1`, the compound was classed as inactive.

On to `Nc1c(C(=O)NC2CCCCC2)nsc1C(=O)OCC(=O)NC1CCCCC1`, for which the outcome was inactive.

Regarding `CCC(C)c1ccc(OCCn2ccnc2)cc1` (stereo not given), the compound was classed as inactive.

As for `O=C(N/N=C/C(Br)=C/c1ccccc1)c1ccncc1`, the compound was classed as inactive.

`O=C(N/N=C/C(Br)=C/c1ccccc1)c1cnccn1`: the compound was classed as inactive.

Turning to `O=C(Cc1ccccc1)Nc1ccc(C(=O)NCC2COc3ccccc3O2)cc1` (stereo not given), the compound was classed as inactive.

For `O=C(NCc1ccc(Cl)cc1)c1n[nH]c([N+](=O)[O-])c1Cl`, the result was inactive.

In the case of `CCOc1ccc(NC(=O)COc2ccc3c(c2)OCO3)cc1`, the call was inactive.

For the compound `CC(C)(C)c1ccccc1OCCOCCN1CCCCCC1`, the call was inactive.

Consider `Cc1ccc(C(=O)NCCOc2cccc(C)c2)cc1`, for which the compound was classed as inactive.

For `Cc1cccc(OCCCCc2c(C)n[nH]c2C)c1`, the compound was classed as inactive.

For `Cc1cc(OCc2cc(C(=O)N(C)CCc3cnn(C)c3)no2)cc(C)c1Cl`, the compound was classed as inactive.

As for `COc1cccc(COC(=O)c2sc3nc4n(c(=O)c3c2C)CCC4)c1OC`, the result was inactive.

In the case of `CCOc1ccc(OCCSc2ccc(S(=O)(=O)N3CCN(C)CC3)cn2)cc1`, the compound was classed as inactive.

As to `O=C(CCN1CCOCC1)c1ccc(Br)cc1`, the result was inactive.

On to `Cc1cc(C(=O)N/N=C/C=C/c2ccccc2)c(C)o1`, for which the outcome was inactive.

In the case of `Nc1ccc2c(c1)oc1ccccc12`, the result was inactive.

As to `CCCc1nnc(-c2ccc(OC)cc2)o1`, the outcome was inactive.

For `Cc1ccc(SCCC(=O)OCC(=O)NCC2CCCCC2)cc1`, the compound was called inactive.

With `NC(=O)CN1CCN(C2CC(=O)N(CCc3ccccc3)C2=O)CC1` (stereo not given), the outcome was inactive.

Take `NNC(=O)COc1cccc(Oc2ccccc2)c1`: the result was inactive.

In the case of `CCOC(=O)COc1ccc2c3c(c(=O)oc2c1C)CCC3`, the outcome was inactive.

Take `O=Cc1coc2ccc3ccccc3c2c1=O`: the call was inactive.

For `O=C(OCc1ccc([N+](=O)[O-])cc1)c1ccc2ccccc2n1`, the result was inactive.

In the case of `Cc1cc(C=C2C(=O)N(C)C(=S)N(C)C2=O)c(C)n1-c1cccnc1`, the compound was classed as inactive.

On to `Cc1ccc2nc(C)c3c(c2c1)SCC3`, for which the result was inactive.

As for `CCCCn1c(=O)c(C(=O)Nc2nnc(C(C)C)s2)c(O)c2ccccc21`, the call was inactive.

On to `CCOC(=O)Cc1csc(NC(=O)COc2ccc3c(c2)CCC3)n1`, for which the outcome was inactive.

As for `CCCCCCn1c(=O)c(C(=O)Nc2nnc(C)s2)c(O)c2ccccc21`, the compound was classed as inactive.

Turning to `O=C(NC(=S)N1CCN(C/C=C/c2ccccc2)CC1)c1ccco1`, the result was inactive.

As for `Brc1ccc(-c2ccc(CNCc3ccccn3)o2)cc1`, the call was inactive.
